High-throughput results deposited in PubChem by National Center for Advancing Translational Sciences (NCATS).
D2 ag-1 = activates the human D2 dopamine receptor; P14416; HEK293 T-REx D2 cells, calcium flux agonist mode; activation, % at 2 µM; 340,000 tested, 0.53% active;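 active = activation over 3 SD above normal in the single-dose calcium agonist read, cut at about 30% in these data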; also: 0% is about no effect
Target sequence (P14416 whole entry, looked up): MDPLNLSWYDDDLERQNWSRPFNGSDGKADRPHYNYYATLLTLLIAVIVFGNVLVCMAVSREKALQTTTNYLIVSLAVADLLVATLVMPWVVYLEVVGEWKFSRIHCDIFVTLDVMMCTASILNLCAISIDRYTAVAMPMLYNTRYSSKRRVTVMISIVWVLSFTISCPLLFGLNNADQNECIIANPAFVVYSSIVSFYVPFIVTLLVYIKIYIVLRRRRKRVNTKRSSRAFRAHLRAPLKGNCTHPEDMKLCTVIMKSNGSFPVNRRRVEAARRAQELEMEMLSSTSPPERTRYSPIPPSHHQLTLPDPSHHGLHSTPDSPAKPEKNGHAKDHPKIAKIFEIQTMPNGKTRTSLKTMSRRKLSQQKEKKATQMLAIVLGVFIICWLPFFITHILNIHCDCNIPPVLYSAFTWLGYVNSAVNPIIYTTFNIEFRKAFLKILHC
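Calcium-flux readout, 1 cycle/sec over 180 s following compound pin transfer, in inducible HEK293 Trex D2 cells (force-coupled); dopamine controls included. Positive calcium responses during this window marked compounds as potential agonists.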
D2 PAM-1 = human D2 receptor positive allosteric modulation | DiscoveRx D2 beta-arrestin cells, luminescence, 90 min; 100% = 57 uM dopamine signal | potentiation, % (test concentration not listed) | 360,000 tested, 0.23% active; in the data active = potentiation above about 50%
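PathHunter D2 cells, attached overnight at 37 deg C, received compound in DMSO plus dopamine at EC20 (50 nM final) for 90 min at 37 deg C. Beta-arrestin recruitment was read as luminescence after 1 h with detection reagent at ambient temperature.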
D2 antag = antagonists of human D2 dopamine receptor; P14416; HEK293 TREx D2 cells, calcium flux, dopamine EC80; inhibition, % at 10 µM; 340,000 tested, 2% active; AID 485344; in the data active = inhibition above about 30%; inactive = below that, where a call was filed; also: 0% is about no effect
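HEK293 T-REx D2 cells, tet-induced, calcium dye no-wash. Cpd pintool add, 180 s kinetic, then EC80 DA, 180 s kinetic. Ca flux read.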
D2 PAM-2 = positively modulates the human D2 dopamine receptor allosterically. HEK293 T-REx D2, calcium flux, EC20 dopamine potentiation. potentiation, % at 10 µM. 340,000 tested, 0.34% active;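 active = potentiation over 3 SD above the plate norm, cut at about 30% in these data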; also: 0% is about no effect
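Calcium flux readout, no-wash dye, 1 read/s. Inducible HEK293 Trex D2 line, overnight 30 C. Compound alone 180 s (agonist flags), then EC20 dopamine, another 180 s to score potentiation.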
D2 ag-2 = human D2 receptor agonism in beta-arrestin assay; P14416; DiscoveRx PathHunter D2 beta-arrestin, luminescence, 90 min; 100% = 57 uM dopamine signal; activation, % (no concentration beside the values); 360,000 tested, 0.084% active; AID 624465; in the data active = activation above about 40%
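DiscoveRx PathHunter D2 beta-arrestin cells (2,100/well) attached overnight, then compound-stimulated 90 min at 37 C in HBSS/10 mM HEPES/0.1% Tween-20 buffer; beta-galactosidase complementation read by luminescence after 1 h at ambient temperature. Dopamine 57 uM final (EC100) as control.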
Starred values were filed as active, the others as inactive; u = inconclusive; x = no result shown. Shown are actives, neighbours in structure and some others; about 2.4% of the full set was active somewhere.

SMILES	D2 ag-1	D2 PAM-1	D2 antag	D2 PAM-2	D2 ag-2
CCCSc1nc2c(cnn2-c2ccccc2)c(=O)[nH]1	-1	-5	3	41*	-4
O=C1NCCN1Cc1ccc(Cl)cc1	0	-8	-13	49*	1
COc1cc([N+](=O)[O-])ccc1NC(=O)CCN1C(=O)C2C3CCC(C3)C2C1=O (stereo not given)	x	-21	x	x	4
Cc1ccc(C)c(NS(=O)(=O)c2ccc(OCC(=O)N3CCCC3)cc2)c1	0	-2	8	-5	0
Fc1cccc(CN2CCC(Cc3ccccc3)CC2)c1	-4	-66	56*	1	1
COc1ccc(N2CCN(C(=O)c3c(C)oc4ncnc(N5CCCCC5)c34)CC2)cc1	x	x	x	3	x
Cc1ccc(Cl)cc1N1CCN(C(=O)c2ccc3c(c2)CCN3S(=O)(=O)c2ccccc2)CC1	x	x	x	7	x
O=C(Nc1cccc(-c2nc3ccccc3s2)c1)c1ccc2c(c1)OCO2	1	-13	-7	-10	0
Cc1ccc(NC(=O)CN2C(=O)CCn3nc(-c4cccn4C)cc32)cc1	1	x	x	12	x
CCCSC1=NC2(CCN(C(=O)NC3CCCCC3)CC2)N=C1c1ccc(C)cc1	0	x	x	-3	x
O=C(CSc1ccc(S(=O)(=O)N2CCCCC2)cn1)Nc1ccccc1Br	-1	1	3	10	41*
N/C(CN1CCCC1=O)=N\OC(=O)c1ccc(Cl)c(Cl)c1	0	110*	-3	4	u
COc1cccc(Cn2c(=O)n(CCc3ccccc3)c(=O)c3c2c2cc(OC)ccc2n3C)c1	0	x	x	-3	x
Cc1cccc(-n2c3nc(=O)[nH]c(=O)c-3cc3c(Cl)cccc32)c1C	0	x	x	-17	x
COc1ccccc1NC(=O)NCC1(N(C)C)CCCCC1	0	-16	59*	-17	-4
COc1ccc(-c2noc(CCC(=O)NCCCN3CCN(c4ccccc4F)CC3)n2)cc1	5	-5	84*	-15	-1
CCOC(=O)c1sc(N2C(=O)c3oc4ccc(F)cc4c(=O)c3C2c2cccc(OC)c2)nc1C (stereo not given)	0	x	x	-3	x
Nc1ccc2c3c(cccc13)C(=O)N(c1ccccc1)C2=O	-2	5	-18	6	3
COC(=O)c1sccc1NC(=O)c1ccc(C)s1	-1	-4	33*	33*	-2
Oc1ccc2ccccc2c1CNn1cnnc1	0	-3	33*	-7	1
COc1cccc(/C=C/C(=O)OCC(=O)Nc2ccc(Cl)c(S(=O)(=O)N(C)C)c2)c1	2	0	-15	4	-3
O=C(c1ccco1)N1CCN(C(=O)c2cc3cc([N+](=O)[O-])ccc3oc2=O)CC1	1	-3	-13	6	1
O=C1COc2ccc(C(=O)COC(=O)c3ccc(Cl)cc3[N+](=O)[O-])cc2N1	0	52*	9	-1	u
Cc1cc2oc(C(=O)Nc3cccc(-c4nc5ccccc5o4)c3)c(C)c2cc1Cl	-1	x	x	2	x
Cc1ccc(/C=C/c2nc3sc(C(=O)O)c(C)c3c(=O)[nH]2)cc1[N+](=O)[O-]	0	2	33*	-9	u
SMILES	D2 ag-1	D2 PAM-1	D2 antag	D2 PAM-2	D2 ag-2
CCN(C(=O)Cn1cc(C(=O)c2ccc(F)cc2)c(=O)c2ccc(C)nc21)c1cccc(C)c1	-2	x	x	1	x
O=C(NC1CCN(Cc2ccccc2)CC1)c1cccc(S(=O)(=O)Nc2ccc(Br)cc2)c1	1	-32	34*	-17	3
CC(=O)Nc1ccc(C(=O)N2CCCC2)cc1	0	-22	1	32*	-1
CN1/C(=C\C(=O)C[n+]2ccc(C(=O)c3ccccc3)cc2)C(C)(C)c2ccccc21	2	53*	15	-3	6
COc1ccccc1NC(=O)N(Cc1cccs1)Cc1cc2cc3c(cc2[nH]c1=O)OCO3	0	-2	36*	-15	5
CN(C)CC/C=C1\c2cc(F)ccc2CSc2ccccc21	0	-52	37*	-25	-4
COc1ccc(Cl)cc1Nc1nc(C)cc(=O)[nH]1	0	-33	74*	-28	2
Cc1ccc2c(Cl)c(C(=O)Nc3ccc4c(c3)OCO4)sc2c1	1	-2	34*	3	1
COc1ccc(C)cc1N(C)C(=O)c1c2c(nc3ccccc13)C(=O)N(C1CCCCC1)C2	2	x	x	1	x
CNc1oc(/C=C/c2cc(OC)c(OC)c(OC)c2)nc1C#N	-3	x	x	4	x
Cc1cc(C(=O)N2CCc3ccccc32)n(-c2ccccc2)n1	2	7	37*	5	-7
Cc1ccc(NC(=O)Cn2c3ccc(F)cc3c3nc4n(c(=O)c32)CCS4)cc1F	2	-3	-3	35*	-7
CC1CN(C(=O)CCC(=O)Nc2cc(F)ccc2F)c2ccccc2S1 (stereo not given)	x	x	x	-8	x
CCN(CC)C(=O)c1cc(S(=O)(=O)N2CCCCC2)c[nH]1	1	-5	33*	-12	2
CCn1c(CNC(=O)c2ccc(OC)cc2)nnc1SCC(=O)Nc1cccc(C)c1C	1	x	x	-1	x
Cn1c(=O)[nH]c(=O)c2c1nc(N1CCCCCC1)n2CCN1CCCCCC1	1	-38	40*	-14	-1
COc1ccccc1N1CCN(C(=O)c2coc(=O)c(Br)c2)CC1	1	-17	43*	-15	-2
COc1cc(OC)cc(C(=O)NCCSC2CCCCC2)c1	-1	-18	14	-7	0
O=C(COC(=O)/C=C/c1cccc(C(F)(F)F)c1)NCc1ccc(F)cc1	0	-7	-8	6	-1
O=C(c1cc2ccccc2[nH]1)N(Cc1cccnc1)CC1CCCN(C2CCCCC2)C1 (stereo not given)	0	-26	39*	-12	0
COc1ccccc1N1CCN(C(=O)c2nc(SC)ncc2Cl)CC1	-1	x	x	1	x
CCOc1ccc(NC(=O)Nc2nnc(N3CCCCC3C)s2)cc1 (stereo not given)	8	x	x	3	x
CCC(C)c1ccc(NC(=S)N2CCN(c3ccccn3)CC2)cc1 (stereo not given)	30*	2	20	-5	3
COc1ccc(NC(=O)N2CCCC(CCC(=O)N(C)CCc3ccccn3)C2)cc1 (stereo not given)	-2	-5	14	17	2
O=C(CSc1nnc(-c2ccco2)n1CC1CCCO1)N1CCCCC1 (stereo not given)	1	-4	2	1	0
COc1ccc(-n2nc(C(N)=O)c(O)cc2=O)cc1	1	-3	32*	-5	3
COc1cc(CN2CCC(Cc3ccccc3)CC2)c([N+](=O)[O-])cc1OC	1	-21	15	-2	-4
Cc1nc(-c2ccc(F)cc2)c(CC(=O)N2CCN(S(=O)(=O)c3cccc(Cl)c3)CC2)s1	-1	-10	34*	-2	-1
CCOc1ccc(N2C(=O)/C(=C/c3cc(OC)c(OC)c(OC)c3)N(CC(=O)OC)C2=S)cc1	2	-1	-7	47*	-4
